# Screening results from PubChem.
# This is a sample that favours compounds with a hit; in the whole collection about 3.2% have one here.
# Rv3671c inh: Rv3671c (M. tuberculosis) protease inhibition. inhibition, % at 5.96 µM. hit rate 0.048% among 320,000. AID 2606; in the data active means inhibition above about 38%;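 further: extracellular domain of Rv3671c used as enzyme; 0% = enzyme with DMSO and 100% = no enzyme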
# FBA Mtb inh: inhibitors of M. tuberculosis fructose-bisphosphate aldolase | inhibition, % at 1 µM | purified M. tuberculosis FBA, fluorescence read-out | hit rate 2.3% among 360,000;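 further: 0% = vehicle and 100% = reference inhibitor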
# Target sequence (P9WQA3 whole entry, looked up): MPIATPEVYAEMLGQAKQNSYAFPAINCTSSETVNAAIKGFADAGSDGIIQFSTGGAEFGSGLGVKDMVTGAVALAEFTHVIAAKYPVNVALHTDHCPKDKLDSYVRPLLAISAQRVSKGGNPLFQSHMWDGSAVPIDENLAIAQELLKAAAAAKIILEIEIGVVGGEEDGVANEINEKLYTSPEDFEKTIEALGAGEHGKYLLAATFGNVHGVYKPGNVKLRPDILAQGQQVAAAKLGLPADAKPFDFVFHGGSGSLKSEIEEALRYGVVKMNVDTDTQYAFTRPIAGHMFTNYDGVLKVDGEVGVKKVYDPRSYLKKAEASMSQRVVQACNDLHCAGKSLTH
# Mtb UGM inh: Mtb UDP-galactopyranose mutase inhibition; purified UGM, fluorescence polarization probe displacement; hit rate 0.06% among 320,000; inhibition, % at 10 µM; in the data active means inhibition above about 10%, passing the limit was not always enough; inconclusive means no clear call, values can overlap the other calls
# Mtb bLac sens: beta-lactam sensitization of Mtb H37Rv | inhibition, % at 25 µM | M. tuberculosis H37Rv growth with meropenem, percent inhibition | AID 434955 | hit rate 0.27% among 330,000; call rule not given here;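 further: growth measured after seven days incubation then overnight dye step; 0% = bacteria only wells and 100% = bacteria with antibiotic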
# SSB-PriA inh: K. pneumoniae PriA-SSBct interaction inhibition; AlphaScreen SSBct-PriA binding, biotinylated peptide; inhibition, % at 33 µM; hit rate 0.6% among 430,000; in the data active means inhibition mostly above about 37%, no sharp cut-off; inactive means mostly below about 20%;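 further: plate controls were negative control peptide for no effect and reference peptide for full effect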
# GDH-TPI counter-1: counter-screen for M. tuberculosis FBA inhibitors: GDH-TPI coupled enzymes; AID 588335; hit rate 1.2% among 360,000; inhibition, % at 4.8 µM; GDH-TPI coupled enzyme counterscreen, NADH absorbance; in the data active means inhibition above about 30%;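 further: 0% = DMSO wells and 100% = wells lacking the enzyme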
# Mtb FBA inh conf: Mtb FBA inhibition, confirmed; AID 651616; shares compounds with FBA Mtb inh; purified M. tuberculosis FBA, fluorescence read-out; hit rate 78% among 5,600; inhibition, % at 1 µM;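 further: 0% = vehicle wells and 100% = reference inhibitor wells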
# GDH-TPI counter-2: counter-screen for M. tuberculosis FBA inhibitors: GDH-TPI coupled enzyme inhibition; shares compounds with FBA Mtb inh; inhibition, % at 1 µM; GDH-TPI coupled enzyme counterscreen, fluorescence; hit rate 81% among 5,600; in the data active means inhibition above about 10%
# Numbers without * were called inactive; u = inconclusive; x = not tested or not shown; + = active, no number. Unless noted, no stated cut-off is given here; in the data, active means inhibition above about 27%; inactive means the rest.
SMILES,Rv3671c inh,FBA Mtb inh,Mtb UGM inh,Mtb bLac sens,SSB-PriA inh,GDH-TPI counter-1,Mtb FBA inh conf,GDH-TPI counter-2
CCC(=O)N/C(N)=N/c1nc(C)c2cc(OC)ccc2n1,-7,40*,-2,24,x,6,+,+
Cc1c2ccncc2cc2c1[nH]c1ccccc12,x,9,x,x,-14,8,x,x
Cc1c(OCC(=O)NCCCn2ccnc2)ccc2c3c(c(=O)oc12)CCCC3,1,31*,-1,69,0,8,76*,64*
Cc1c(O)ccc2c(CN3CCOCC3)cc(=O)oc12,1,71*,0,-5,-2,3,46*,38*
COc1cc(OC)cc(-c2c(C#Cc3ccsc3)c3cc(Br)ccc3n2C)c1,-6,13,1,-2,-6,9,x,x
CC(C)c1cc(=O)oc2c3c4c(cc12)CCCN4CCC3,-3,39*,1,0,-2,3,98*,86*
C[C@H](NC(=O)c1ccco1)C(=O)Nc1nnc(SCc2ccccc2)s1,-1,1,3,5,-5,-6,x,x
Cc1ccsc1C=NNC(=O)c1nnn(-c2nonc2N)c1-c1ccccc1,x,x,x,x,0,x,x,x
COc1ccc(C)cc1NC(=O)ON=C1CCCCC1,x,0,x,x,x,x,x,x
Cc1cccc(NC(=O)c2cnc3sccn3c2=O)c1,0,3,0,-6,-22,23,x,x
Cc1ccccc1N(CC(=O)NCC1CCCO1)C(=O)C1(C)CC(=O)N=C2C=CC=CN21 (stereo not drawn),-1,86*,1,-5,-1,-1,106*,79*
C=CCOC(=O)C1=C(C)N=C(SCC(=O)Nc2ccc(F)cc2)C(C#N)[C@H]1c1ccco1 (stereo partly drawn),x,x,x,x,-16,x,x,x
CC1(CCc2ccc3c(c2)OCO3)NC(=O)c2ccccc2N1 (stereo not drawn),7,50*,2,6,-26,-4,150*,114*
COc1cccc(NC(=O)C(=O)NN=Cc2cc(C)n(-c3ccc(Cl)c(Cl)c3)c2C)c1,x,x,x,x,4,x,x,x
CC(=O)N(Cc1cccnc1)c1nc2ccc(Br)cc2s1,x,x,x,x,-25,x,x,x
COc1ccc(CCC(=O)NCc2cccnc2-c2cccs2)cc1Br,x,x,x,x,2,x,x,x
Cc1cc(C(=O)Nc2nc3c(s2)CN(S(=O)(=O)c2cccnc2)CC3)no1,x,x,x,x,5,x,x,x
S=C(NCc1ccccn1)Nc1ccc(Cl)c(Cl)c1,-3,-1,0,-3,-5,-1,x,x
CC1CCCC(C)N1N=Cc1cc(Br)cc(Br)c1O (stereo not drawn),x,x,x,x,-16,x,x,x
O=c1c(-c2ccccc2)coc2c(CN3CCCCC3)c(O)ccc12,0,106*,0,-3,-4,36*,90*,88*
C=CCN(C(=O)COc1ccccc1)c1nnc(-c2ccncc2)s1,-5,41*,-1,-10,-11,15,95*,70*
CCCCn1nc2cc(C(=O)N(CC)c3ccc(OC)cc3)ccc2c1OCC,3,28*,1,0,-5,3,112*,87*
O=c1c(-c2nnc(SCc3ccc(Cl)cc3Cl)o2)cccn1Cc1ccccc1,-17,52*,0,10,-7,20,43*,23*
CCC(=O)N1CCCc2ccc(NC(=O)Nc3cccc(OC)c3OC)cc21,x,x,x,x,-15,x,x,x
CN1C(=O)c2ccc(NC(=O)c3cccc(C(F)(F)F)c3)cc2C1=O,x,x,x,x,-12,x,x,x
SMILES,Rv3671c inh,FBA Mtb inh,Mtb UGM inh,Mtb bLac sens,SSB-PriA inh,GDH-TPI counter-1,Mtb FBA inh conf,GDH-TPI counter-2
O=C(O)c1cc(Br)c2ccccc2c1O,x,x,x,x,-4,x,x,x
O=C(CNC(=O)C1CCCCC1)OCc1cc(=O)oc2ccc3ccccc3c12,9,43*,-2,3,-8,10,3,-3
CCS(=O)(=O)N1Cc2ccccc2CC1C(=O)OCC(=O)Nc1ccc(SC(F)F)cc1 (stereo not drawn),-12,2,-5,0,-9,7,x,x
COc1cccc(/C=C2\SC(N3CCC(C)CC3)=NC2=O)c1OC,-1,3,0,1,-7,20,x,x
COc1ccc(-c2ccc(=O)n(CCCNC(=O)C3CCCC3)n2)cc1,x,x,x,x,-16,x,x,x
O=c1[nH]c(=O)n(Cc2ccccc2)c2nc(-c3ccc(C(F)(F)F)cc3)n(CCO)c12,5,69*,2,1,-13,6,134*,115*
CCOC(=O)C(=O)C1=CN(Cc2ccccc2)C=C(C#N)C1,-15,29*,0,0,-5,16,98*,70*
Cc1ccc2cccc(Oc3ncnc4scc(-c5ccc(F)cc5)c34)c2n1,x,x,x,x,-5,x,x,x
Cc1cc(OCC(=O)N2C[C@H]3C[C@@H](C2)c2cccc(=O)n2C3)c2c(C)c(C)c(=O)oc2c1,-2,40*,-1,-4,-5,9,39*,23*
COc1ccc(/C=C(\C#N)C(=O)OCC(=O)Nc2ccc(-c3nc4ccc(C)cc4s3)cc2)cc1,-2,31*,1,-2,-12,-3,119*,90*
O=C(Cc1cccs1)NCC(c1ccsc1)N1CCCC1 (stereo not drawn),x,x,x,x,-1,x,x,x
COc1cc(OC)cc(-c2c(-c3cccs3)c3cc(-c4ccc5cc[nH]c5c4)ccc3n2C)c1,-2,28*,-2,-3,1,38*,116*,111*
O=c1cc(CCl)[nH]c2nc3ccccc3n12,-1,47*,-2,-1,-4,21,169*,112*
O=C(OCC#CCSc1nnc(-c2cccc3ccccc23)o1)c1cccc2[nH]ccc12,-63,36*,-2,3,-23,16,64*,51*
O=C(NN=Cc1ccc2c(c1)OCO2)c1cc(-c2ccc(F)cc2)nc2ccccc12,x,x,x,x,-19,x,x,x
COC(=O)C1C(O)=C(C=Nc2ccccc2)C(=O)CC1(C)C (stereo not drawn),-3,-4,-2,3,-9,21,x,x
Clc1ccc(/C=C\c2nccc3c2[nH]c2ccccc23)cc1,x,54*,x,x,4,6,55*,41*
CC(OC(=O)c1cc(S(=O)(=O)N2CCOCC2)ccc1F)C(=O)NC1CCCCC1C (stereo not drawn),1,30*,4,1,-25,6,35*,27*
COc1ccc2cc(C(=O)C3CCCN(C(=O)C4=NN(C)C(=O)CC4)C3)ccc2c1 (stereo not drawn),9,63*,0,5,4,11,85*,52*
CCOC(=O)c1[nH]c2ccc(OC)cc2c1NC(=O)c1ccccc1C(=O)O,5,30*,-1,-6,5,1,31*,31*
COc1ccc(Br)c(C(=O)NCC(O)c2cccn2C)c1 (stereo not drawn),x,x,x,x,-1,x,x,x
COc1ccc2oc(-c3ccccc3)c(C(=O)N3CCOCC3)c2c1,1,40*,0,-5,-16,11,72*,48*
COC(=O)c1ccc(-c2ccc(CNCC(O)c3ccccc3)o2)cc1 (stereo not drawn),8,36*,1,9,6,14,126*,106*
Cc1cccc(-n2c(=O)[nH]c3c(C(N)=O)nc(CC(C)C)nc32)c1,-1,46*,3,-7,-18,9,94*,76*
CCCCN(C(=O)C1CC1)C1CCS(=O)(=O)C1 (stereo not drawn),-7,1,-1,-17,2,-10,x,x
O=C1N=C(N2CCOCC2)S/C1=C\c1ccc(OS(=O)(=O)c2ccccc2)cc1,-1,0,-1,-4,-3,18,x,x
CCc1cc2c(=O)n(-c3ccccc3)c(SCC(N)=O)nc2s1,-1,2,1,3,-5,0,x,x
O=S(=O)(Nc1ccc2c(c1)CN(S(=O)(=O)c1ccccc1)CC2)c1ccccc1F,x,x,x,x,-5,x,x,x
